Measurements reported in the supplement of paper PMC3334620.
The full ranking holds about 33,000 sequences; the median of “E-score (-0.5 to 0.5)” is about -0.053, and the highest 2% start at about 0.37. The entries come from a sample that favours the highest values as a whole.

Target: Hap1 (UniProt P0CE41)
Experiment: PBM E-score (8-mer binding enrichment) (E-score (-0.5 to 0.5)); higher = stronger / more preferred TF binding
Details: protein concentration: 200 nM; construct: GST-DNA-binding domain
In short: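 Detection of bound protein used fluorescent anti-GST, with scans normalised by masliner. The proteins were GST-tagged yeast transcription factors applied at about 100-200 nM to universal all-10-mer Agilent arrays made double-stranded by primer extension. Each ungapped eight-base word, pooled with its reverse complement, was scored with an E-score from the Universal PBM Analysis Suite.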

Sequence of UniProt P0CE41 (P0CE41 whole entry): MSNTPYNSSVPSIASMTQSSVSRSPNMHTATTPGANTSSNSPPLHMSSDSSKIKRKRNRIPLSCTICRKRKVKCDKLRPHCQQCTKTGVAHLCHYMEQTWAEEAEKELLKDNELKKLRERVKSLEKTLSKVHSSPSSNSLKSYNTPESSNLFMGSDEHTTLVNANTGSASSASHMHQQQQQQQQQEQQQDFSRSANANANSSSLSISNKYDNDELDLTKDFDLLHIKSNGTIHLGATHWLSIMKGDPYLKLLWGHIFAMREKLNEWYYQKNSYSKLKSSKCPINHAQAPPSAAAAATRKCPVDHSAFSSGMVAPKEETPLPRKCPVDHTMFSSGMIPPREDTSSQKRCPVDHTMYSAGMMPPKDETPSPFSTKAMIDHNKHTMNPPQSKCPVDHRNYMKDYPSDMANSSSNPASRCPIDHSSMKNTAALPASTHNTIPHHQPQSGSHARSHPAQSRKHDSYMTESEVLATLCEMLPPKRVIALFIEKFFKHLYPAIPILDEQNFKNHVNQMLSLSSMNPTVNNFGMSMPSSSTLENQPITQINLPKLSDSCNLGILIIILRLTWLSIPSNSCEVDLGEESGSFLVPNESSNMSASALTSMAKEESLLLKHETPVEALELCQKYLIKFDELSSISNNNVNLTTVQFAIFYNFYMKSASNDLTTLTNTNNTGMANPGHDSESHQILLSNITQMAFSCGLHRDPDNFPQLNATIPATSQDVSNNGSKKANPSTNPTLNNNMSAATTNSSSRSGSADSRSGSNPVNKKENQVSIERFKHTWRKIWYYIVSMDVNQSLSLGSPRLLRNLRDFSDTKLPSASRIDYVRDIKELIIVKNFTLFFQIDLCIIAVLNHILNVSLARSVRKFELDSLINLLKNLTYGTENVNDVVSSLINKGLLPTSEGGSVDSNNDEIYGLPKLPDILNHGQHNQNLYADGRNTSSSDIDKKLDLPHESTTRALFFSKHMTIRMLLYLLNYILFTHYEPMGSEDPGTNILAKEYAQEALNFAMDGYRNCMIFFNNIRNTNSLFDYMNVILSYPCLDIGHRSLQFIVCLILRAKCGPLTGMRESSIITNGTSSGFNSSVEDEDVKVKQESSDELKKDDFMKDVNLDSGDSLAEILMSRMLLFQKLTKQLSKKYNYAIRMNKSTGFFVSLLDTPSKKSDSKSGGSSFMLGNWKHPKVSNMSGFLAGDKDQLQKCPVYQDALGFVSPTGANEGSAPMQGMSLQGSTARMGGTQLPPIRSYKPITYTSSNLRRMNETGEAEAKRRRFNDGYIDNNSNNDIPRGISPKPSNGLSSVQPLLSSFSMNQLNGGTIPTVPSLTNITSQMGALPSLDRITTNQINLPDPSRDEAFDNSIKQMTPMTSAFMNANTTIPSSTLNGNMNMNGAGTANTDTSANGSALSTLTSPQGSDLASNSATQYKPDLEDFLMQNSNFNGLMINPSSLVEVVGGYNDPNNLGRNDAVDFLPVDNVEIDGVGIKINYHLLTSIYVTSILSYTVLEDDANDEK

Sequence	PBM E-score
ACTGAAGG	-0.129
AGAGATAA	0.00783
CACAATGC	-0.0342
GCCTCGGA	0.331
CCGGACGA	0.431
CAGTCCGG	0.364
CCCCGGCG	0.309
CTAAATCC	0.386
CAACGGAA	0.285
ACCTTATC	0.139
GACAGCAA	-0.221
TCGGTAAA	0.249
ACGTCCGG	0.411
CGCCGACA	0.215
TCATAGGA	-0.112
CGGGATTC	0.292
ATGTCCGA	0.463
TACCGATA	0.378
GCCGAGGA	0.294
GGCGATAC	0.265
CCGGCCGC	0.299
TAGCCGGA	0.407
CGCTCCGA	0.324
CCGGTGTC	0.301
ACCCGGAT	0.322

Sequence	PBM E-score
AATTCGGC	0.131
AGAGGAGA	-0.242
ATCCGGCC	0.412
ACTTCTAG	-0.146
CGGGCCGC	0.263
AGTTCTTA	0.0534
AACCGATG	0.193
CTAACCGA	0.176
CCCCCGGA	0.305
ATTGCTCG	0.137
CAGATCCC	0.0493
ATCCGGTG	0.411
GCCAATAA	-0.0084
CCGCTCAA	0.0207
CGGAGCAA	0.394
CGGAGAAA	0.413
AGCTTAGA	-0.00759
ATTACCGA	0.348
ATCGGAGC	0.396
GGGTCTTA	0.0728
AATTCGGG	0.287
CTCTCGGA	0.4
AAGTCCAG	-0.056
ATTCGGGC	0.308
GTCATCAC	-0.249

Sequence	PBM E-score
CGCTAGCG	0.0545
TAAAAGGA	-0.0643
GAGCGATC	0.0915
ATCAACAT	-0.109
ACGTCTGG	-0.202
GCCGGAAA	0.395
ACATTTAA	-0.0555
ACGGTATC	0.113
ACGGCAAC	-0.0151
GACGGGGC	0.0768
AACGGAGA	0.357
ACGGAACA	0.241
CCCGTCTA	-0.0612
ACCCGAAA	0.31
TAGGACCA	-0.0211
GGCCATAC	0.17
AGGGGTTA	-0.0702
GCGGGCGA	0.296
GACCCCGC	0.134
ATATCCGA	0.463
AAATCCAG	0.0422
CCGCAACG	0.216
CGCCCGCA	0.189
GGAAAACA	0.139
TGACAGAA	-0.247

Sequence	PBM E-score
CCCGAAAA	0.426
GCTCGGAC	0.403
GAAGTGGC	-0.0295
TATCGGGA	0.393
ACGCCAAA	-0.08
ATCTCGGC	0.379
ACCGGCCG	0.439
TCAGCAAA	-0.157
CGGACCGA	0.423
GGGACTAA	0.0852
AAGCCCGG	0.407
AAAACCCC	0.187
GATCAGCC	-0.11
ATCGGCGA	0.357
GTCCGGAC	0.454
CGGGCGAC	0.304
CGCCGGTC	0.295
ATACTCCG	0.407
GCGGATAA	0.294
GGGGGTTA	-0.181
AGTTCCTG	-0.178
TACGCCGA	0.301
ATTTCGGG	0.29
AGAGTAAT	0.076
ACCTCGCT	0.0563

Sequence	PBM E-score
ATGCCGGA	0.4
CCCGGGTA	0.315
ATCGGAAG	0.236
ACGGTGGA	-0.062
CTACATGA	-0.187
AACGGTAG	-0.00937
ATACCGTC	0.0985
CTAGCAGA	-0.242
CCGGATAC	0.323
AATCCGAC	0.363
ATTACCGC	0.274
CCTATAGA	-0.198
GCTGATTA	-0.00254
ATATCGGG	0.436
CGGCTACG	0.111
CACCGAAA	0.261
ATGCGTAA	-0.0748
ATGTGCCA	-0.302
ATGGAGTC	-0.104
CCCCGAGC	0.351
GTCCACAC	0.0984
AGGCGGCC	0.0302
ACCTCGGC	0.377
GTCCTAGA	-0.246
AGGATATC	0.155

Sequence	PBM E-score
ATATCTTC	0.152
ATCCACGC	-0.239
TTCCGAAA	0.363
CCGGGCCC	0.369
GAATCGGA	0.366
AGCCCTAC	-0.129
TAGATAGA	-0.111
GGACCCTA	-0.0296
ACTGGGGA	-0.016
ATTGTCCA	-0.128
AATGCCTC	-0.116
CGGTTCTA	0.276
ACTCCGAC	0.353
GGCCGAGA	0.401
GGGCCGAC	0.312
CGGCAGGA	0.175
CTTGTCTC	-0.073
CAGCCCTA	-0.0376
CGATTCAA	-0.0364
CACCACAA	-0.117
AAAGGAGC	-0.141
CCGGAATA	0.357
ACGGACAA	0.335
ATTTTCCC	0.123
GACAGGGC	-0.0413

Sequence	PBM E-score
ACCGACAG	0.289
GTTTCGAA	-0.219
CCGGGGTA	0.301
AACGTTGT	-0.162
ATAACTCA	-0.0521
AAGCCGAG	0.372
CAGTAGGC	-0.174
CGGATGGA	0.238
AGTAGTGA	-0.1
TTACCGAA	0.233
TAACCCGA	0.355
GGAATCAC	0.196
GACACAGA	0.0169
GCTCCGAC	0.212
ATGTTTCA	-0.21
CCCGGTAG	0.336
CACGGAGA	0.365
GCGGAGTA	0.25
ACGGATAT	0.43
CAGCTTCC	0.00993
ACCCCGAC	0.308
GGGGCTCA	-0.167
AGATCCGG	0.384
AAAGAGCC	-0.12
AAGCTCAA	-0.167

Sequence	PBM E-score
GTATCGGA	0.415
ACACTAGA	-0.095
CGGAGAAG	0.378
CAGCCGGA	0.33
GTTCCGCA	0.209
GGCATCGA	-0.206
ATATCCGG	0.452
GGGGAGGA	0.093
AATATCCA	0.0415
GGAGATAA	0.455
CACCGGCC	0.313
ATCGTCCG	0.379
GATCGGAC	0.413
AATCGCAC	-0.23
ATATCGCG	0.314
CCCGGCAG	0.21
AAAACTAG	-0.116
CGTCCAAG	-0.111
CGGGCGAA	0.375
AGACTTAA	-0.18
ACAACTTC	0.00956
ACGGAAAC	0.287
GTGGATCA	-0.21
AAAACCGC	0.109
ACCGCCGG	0.365

Sequence	PBM E-score
GAATCCGA	0.307
TAAGGTCA	-0.193
CCCGGGAG	0.299
ATAGCCGA	0.372
CCGCCGCC	0.193
CTCGCCGA	0.276
CAAGGGGA	-0.0784
AGGCTATA	-0.157
CTGTCCGC	0.113
CGGCCTTA	0.439
CGGTGAGA	0.12
ATTTAATC	0.153
CGGGGCAA	0.198
GGTCCCGA	0.231
ACGGAGAC	0.285
GGCTCCGA	0.221
ATGCGCGA	0.188
GCTTTCCA	-0.11
ATCCGAAA	0.389
AATTGGAC	0.0155
CACCCCGG	0.264
ATCCGGTA	0.357
ATCATCGC	0.0926
GTCGCGTA	-0.051
ACGCTCGA	-0.125

Sequence	PBM E-score
GGTCCTAC	-0.0458
ACCGTGAA	0.126
GCCGGAGC	0.344
TCCGAGGA	0.384
CGGAGAAC	0.36
CATCGGAA	0.297
ATCGGTAA	0.31
CGAGATAA	0.164
CTTAGGAC	-0.283
CAAGTCCC	-0.181
AGCCAAGA	-0.26
CGCCGATC	0.326
CTGCACTA	0.0173
CGTTTACA	-0.145
GCGTCACC	-0.0889
ATCCGCAC	0.21
AGTTTCCC	-0.0919
CACGGACC	0.341
AGGTTGGC	0.00268
ATCGCCCC	-0.0327
CCGATATA	0.44
AGAGCCGG	0.263
CTATCGAG	-0.0625
CATAGAAG	-0.0619
CTAGAGAA	-0.207

Sequence	PBM E-score
AGGGGATA	-0.167
ATCACGGC	0.134
CGCCGTTA	0.291
CATGTCCA	-0.0578
CTGGTAGA	-0.2
GGGAGTTA	0.247
TCCGGTCA	0.385
CTCGTAGC	-0.117
ACTCGGAC	0.385
ATAGAGGA	-0.186
AATCATTC	-0.0493
ACACTGAA	-0.0306
CCCGAGGA	0.192
AATCTCCT	0.0543
ACAGCGCT	-0.0282
ACGTCCGC	0.357
AAACTCCT	-0.1
CAACCTTC	-0.0289
GGGAAATA	0.13
GAGCCGGA	0.379
ACCGGTAC	0.334
ACTACGGA	0.238
GTACGATA	-0.189
AATCGCCC	0.0407
AAAACCGA	0.396

Sequence	PBM E-score
GTATCCCA	-0.135
AACGAAGG	-0.308
CCACTGCG	-0.0793
GACCGACC	0.266
ACCGATGA	0.223
CAATCGGA	0.394
GTATCCGA	0.304
CTCGGATC	0.383
ATTCGGCA	0.224
AGGCCGAC	0.32
GGGTCCAA	0.15
ACCGATAC	0.371
CCTCAAGG	-0.168
GTGCGAGA	-0.179
ATCGCCGG	0.445
AGGACATA	-0.187
ATAGGGAG	-0.147
TAGCATAA	-0.0142
CCGCCTCC	0.0265
GCATTAGA	-0.112
CTCCGGTC	0.431
CTCCAGAG	-0.0749
TCTGTGAA	-0.101
CCCGGCTA	0.344
CGGATCCA	0.318

Sequence	PBM E-score
CGCGGACA	0.335
AGCTTTTG	-0.167
AGCTGTGC	-0.224
CGATATCA	0.234
CGTGTTTA	0.038
TCACCGCA	0.0366
GGTCCCCA	0.0281
ACCCGGTC	0.222
AAGCCTAA	-0.0872
CATATCGG	0.404
CGGACGGA	0.397
CGAAAGTA	0.0968
TCCGGGAA	0.376
TGATTTAA	0.0921
GCACTCGC	-0.0299
AAATGAAT	-0.213
AATCCGGC	0.37
AACTGAAT	-0.215
AAAACGGG	0.174
ACCCCGGA	0.37
CCGAAGTC	0.318
GCCGGGGA	0.392
CTCCGAGA	0.376
GAGCCGCA	-0.0121
TCCGATAA	0.45

Sequence	PBM E-score
CGACCAGA	0.0439
GACCCGGA	0.353
AATTCCTG	-0.0671
CGATTTTC	0.147
GCATATCA	0.0762
CATGTCCC	-0.054
GATGAGGC	-0.0801
GCCGAACA	0.233
CACCAATC	-0.0582
ACCTCCGG	0.454
CCGGAGGA	0.432
AGGGCCTA	0.0252
AACTTTTG	-0.0532
ACTGTGCG	-0.13
ACTTATCA	-0.148
GGCCCGTA	0.281
CGGCCGAA	0.449
CGTTTGTA	-0.122
ATTTTCCG	0.413
